# Assay outcomes from PubChem.
# In the library only some 4.7% were active in any assay of this set; here they are far more common.
# D1 antagonist – antagonists of human D1 dopamine receptor; P21728; HEK293 TREx D1 cells, calcium flux, dopamine EC80; hits give low values; activity change, negative = inhibition, % at 10 µM; 360,000 tested, 3.2% active; AID 504652; in the data active = activity change below about -30%; also: % is scaled to controls: 0 for no effect and ±100 for the full control effect
# Target sequence (P21728 whole entry, looked up): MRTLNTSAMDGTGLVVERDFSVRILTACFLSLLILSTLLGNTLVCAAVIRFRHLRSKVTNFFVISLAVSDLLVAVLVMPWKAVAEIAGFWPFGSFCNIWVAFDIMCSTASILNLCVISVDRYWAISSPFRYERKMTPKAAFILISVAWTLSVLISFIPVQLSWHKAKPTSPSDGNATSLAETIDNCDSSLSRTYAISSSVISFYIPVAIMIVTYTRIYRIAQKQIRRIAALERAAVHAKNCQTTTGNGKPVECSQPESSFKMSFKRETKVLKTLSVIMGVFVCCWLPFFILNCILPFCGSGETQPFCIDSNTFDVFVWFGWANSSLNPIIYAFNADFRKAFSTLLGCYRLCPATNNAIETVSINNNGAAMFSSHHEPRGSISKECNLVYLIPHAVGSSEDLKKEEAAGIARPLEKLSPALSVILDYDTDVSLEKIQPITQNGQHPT
#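 HEK293 T-REx cells expressing inducible, force-coupled D1 receptor; no-wash Ca dye, 30–90 min RT. Cmpd → 180 s read at 1 Hz → EC80 DA → 180 s read.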
# TRHR ag – agonists of human TRH receptor. 360,000 tested, 0.18% active. activation, % at 2 µM. AID 493084. TRHR cells, calcium flux fluo-8, FDSS agonist mode; also: 0% is about no effect
#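 Fluo-8-loaded TRHR cells; 10 s baseline, compound added, kinetic Ca2+ fluorescence read 1/s, agonist mode.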
# TRHR PAM – TRH receptor (human) allosteric enhancement | enhancement, % at 2 µM | TRHR cells, fluo-8 calcium fluorescence, EC20 TRH enhancement | 360,000 tested, 0.66% active | P34981; in the data active = enhancement above about 30%; also: 0% is about no effect
#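 Enhancer read-out: after compound pinning and an initial kinetic agonist-mode read, an EC20 of TRH (10 nM final) was injected and fluo-8 calcium signal (Ex 480/Em 530) followed at 1 s/cycle for 100 cycles in TRHR-expressing cells.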
# D1 ag – human D1 receptor agonism; HEK293 T-REx D1 cells, calcium flux, agonist mode; P21728; 360,000 tested, 1% active; activation, % at 2 µM; AID 504660; also: 0% is about no effect
#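 Agonism was scored from calcium flux recorded over 180 s (1 read/s) after pintool compound addition, following a 10-cycle baseline. Cells were inducible force-coupled HEK293 TREx D1, plated overnight at 30 C and loaded with no-wash calcium dye.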
# D1 potentiator – enhances dopamine response at the human D1 receptor | potentiation, % at 10 µM | HEK293 TREx D1 cells, calcium flux, dopamine EC20 potentiation | 360,000 tested, 0.036% active | AID 504651; in the data active = potentiation above about 30%; also: 0% is about no effect
# An asterisk follows results filed as active; . = no result given. Rule as the data show it, unless noted: active = activation above about 30%; inactive = the rest.
SMILES,D1 antagonist,TRHR ag,TRHR PAM,D1 ag,D1 potentiator
COC(=O)c1ccc2c(=O)n(CCCCCC(=O)N3CCN(c4ccc(Cl)cc4)CC3)c(=O)[nH]c2c1,1,0,7,0,-3
O=C1c2ccccc2C(=O)N1CCCCON1C(=O)c2ccccc2C1=O,-36*,0,-1,5,-4
Cc1ccc(S(=O)(=O)N2CCOC23CCN(C(=O)c2ccc(Cl)cc2Cl)CC3)cc1,-24,1,32*,22,-4
CCOc1ccc(CNC(=O)CCS(=O)(=O)c2cc3c4c(c2)CCN4C(=O)CC3)cc1OC,-11,0,-2,2,-3
CCC(=O)N(CC)c1nc(-c2cc(OC)ccc2OC)cs1,30,0,11,34*,-3
Cc1ccc(-n2nc3c(c2NC(=O)c2ccc4c(c2)OCO4)CS(=O)(=O)C3)cc1,-7,0,3,1,-5
Cc1ccccc1NS(=O)(=O)c1ccc2[nH]c(=O)[nH]c2c1,-1,0,30*,3,-3
O=C(Cc1ccccc1)NC1(O)C(=O)c2ccccc2C1=O,-35*,0,-21,1,-6
CCOc1ccccc1NC(=O)COC(=O)Cc1ccsc1,2,-1,-3,3,-3
CCCC(C)C(=O)Nc1ncc(S(=O)(=O)c2ccc([N+](=O)[O-])cc2)s1 (stereo unspecified),-68*,-1,15,59*,6
Cc1cc(C)n2nc(-c3ccsc3-n3c(C)ccc3C)cc2n1,-55*,1,-5,2,-2
CCOC(=O)c1sc(NC(C)=O)cc1C,3,1,4,0,-14
S=C(NCCC(c1ccccc1)c1ccccc1)Nc1cccc(Cl)c1,-49*,0,-2,3,-4
CCc1ccc(NC(=O)CCCNC(=O)Cn2cnc3sc(C)c(C)c3c2=O)cc1,2,0,0,2,2
Cc1cc2c(s1)c1cnn(Cc3ccc(Br)cc3F)c(=O)c1n2C,-17,0,0,2,-5
CCOC(=O)c1ccccc1NC(=O)CN(c1ccc(OCC)cc1)S(C)(=O)=O,-21,0,35*,1,-2
O=C(O)CCNC(=O)CCCn1nnc2ccccc2c1=O,-43*,0,-1,1,-1
O=C(Nc1cccc(Br)c1)c1ccc(OC2CSC2)cc1,-36*,1,9,3,-4
COc1ccc2nc(-c3ccccc3)cc(C(=O)OCC(=O)N3CCCCC3)c2c1,14,0,-2,4,3
O=S(=O)(c1ccc(SCc2ccc(Cl)cc2)nc1)N1CCCC1,-33*,1,-3,11,-5
O=C(NC1CCOc2ccccc21)c1ccccn1 (stereo unspecified),7,-1,9,0,-1
CCOc1ccc(NC(=O)Cc2csc(COc3cccc(C)c3)n2)cc1,4,0,-2,-1,0
CC1=C(c2ccc(C)c(C)c2)S(=O)(=O)N=C1N1CCN(c2cccc(C)c2)C(C)C1 (stereo unspecified),1,0,3,0,0
COc1ccc(-c2cc(C(=O)NCCc3ccccc3)c3c(-c4ccccc4)[nH]nc3n2)cc1OC,2,-1,4,4,-1
Cc1nn(-c2ccc(N3CCCCC3)nn2)c(C)c1CCC(=O)Nc1ccc(F)cc1F,-19,0,5,1,-5
SMILES,D1 antagonist,TRHR ag,TRHR PAM,D1 ag,D1 potentiator
CC(C)NC(=O)Nc1cccc(Cl)c1,-40*,-1,3,2,3
CCN(CC)S(=O)(=O)c1cccc(NC2=NCCCCC2)c1,-36*,0,9,2,-4
CCCCCC/C(=N/O)c1ccccn1,-37*,-1,-4,5,-1
CCNc1oc(/C=C/c2ccc(OCC)cc2)nc1C#N,-22,0,-2,0,-4
COc1ccc(N2CCN(C(=O)c3ccccc3Br)CC2)c([N+](=O)[O-])c1,-49*,-4,12,38*,-8
O=C(NCCc1ccc(Cl)cc1)c1cc(-c2ccccc2)n[nH]1,-31*,-1,20,1,2
O=C(CCNS(=O)(=O)c1ccccc1)OCC(=O)c1ccc(F)cc1,-40*,0,-8,17,-3
CC(C)CN1C(=O)c2ccc(NC(=O)c3ccco3)cc2C1=O,-10,0,-7,3,-3
CC(=O)c1ccc(OCc2cc(C(=O)N3CCC(c4ccncc4)CC3)no2)cc1,-21,0,6,18,-9
COC(=O)c1ccc(N2CCN(C(C)=O)CC2)c(NC(=O)COc2ccccc2C)c1,8,0,-1,1,-8
CCc1ccccc1NS(=O)(=O)c1ccc2c(c1)CC(=O)N2,-4,-1,4,3,2
NC(=O)NC(=O)CN1C(=O)NC2(CCOc3ccccc32)C1=O (stereo unspecified),7,0,-4,6,-8
O=S(=O)(Cc1ccccc1Cl)N1CCN(Cc2ccc3c(c2)OCO3)CC1,-34*,2,-2,41*,4
COc1ccc(C)cc1NS(=O)(=O)c1ccc2c(c1)[C@H]1C=CC[C@H]1[C@@H](c1cccc(Cl)c1)N2,28,0,-2,5,0
O=S(=O)(c1ccc2c(c1)OCCO2)N1CCN(S(=O)(=O)c2cccc(Cl)c2F)CC1,5,0,0,8,-4
CCCc1cc(=O)oc2cc(C)c3c(-c4ccccc4)coc3c12,5,0,49*,2,0
CCC(=O)N1CCc2cc(S(=O)(=O)NCCC(=O)Nc3ccc(OC)c(OC)c3)ccc21,-40*,1,1,2,3
O=C(COC(=O)c1ccc([N+](=O)[O-])s1)Nc1ccc(F)cc1,-38*,-1,-6,4,-3
COc1cccc(Cn2c(N)c(C#N)c3nc4ccccc4nc32)c1OC,-43*,-1,8,7,-2
Cc1ccc(NC(=O)COC(=O)c2ccc(CN3CCCC3=O)cc2)c(Cl)c1,-44*,0,-2,13,.
O=C(CSc1ccccc1)NNC(=O)c1ccncc1,4,0,32*,5,1
Cc1c(C(=O)Nc2nnc(C(F)(F)F)s2)oc2ccccc12,-38*,-1,6,10,0
